Source: PubChem BioAssay
pPAFAH FP inh: pPAFAH enzyme inhibitors, primary screen, biochemical, fluorescence polarization, human; Platelet-activating factor acetylhydrolase (Homo sapiens), Q13093; recombinant pPAFAH, FP-rhodamine probe fluorescence polarization; inhibition, % at 3.39 µM; 330,000 tested, 1.5% active; AID 463082, 2010;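 active = inhibition above the mean inhibition across the screen plus 3 SD, cut at about 25% in these data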;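 note: inhibitors block binding of the rhodamine activity-based probe so polarization drops; 0% = enzyme with DMSO and 100% = wells lacking pPAFAH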
PAFAH2 inh: PAFAH2 enzyme inhibitors, primary screen, biochemical, fluorescence polarization, human; Platelet-activating factor acetylhydrolase 2, cytoplasmic (Homo sapiens), Q99487; recombinant PAFAH2, FP-rhodamine activity probe; inhibition, % at 3.39 µM; 340,000 tested, 0.99% active; AID 492956, 2010;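 active = inhibition above the mean over all tested compounds plus 3 SD, cut at about 30% in these data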;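 note: inhibitors block probe labeling of enzyme so polarization drops; 0% = enzyme with DMSO and 100% = wells lacking PAFAH2 protein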
PAFAH1B2 inh: PAFAH1B2 enzyme inhibitors, primary screen, biochemical, fluorescence polarization, human; Platelet-activating factor acetylhydrolase IB subunit alpha2 (Homo sapiens), P68402; recombinant PAFAH1B2, FP-rhodamine activity probe; inhibition, % at 3.39 µM; 340,000 tested, 1.2% active; AID 492953, 2010;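 active = inhibition above the mean of all tested compounds plus 3 SD, cut at about 24% in these data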;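 note: 0% = enzyme with DMSO and 100% = wells lacking PAFAH1B2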
Rin1-Abl PPI inh: inhibitors of Rin1-Abl protein binding, primary screen, biochemical, TR-FRET; Tyrosine-protein kinase ABL1 (Homo sapiens) + Ras and Rab interactor 1 (Homo sapiens), …; 360,000 tested, 0.4% active; inhibition, % at 7.35 µM; in the data active = inhibition above about 5%, passing the limit was not always enough
Target sequence (P00519 whole entry, looked up): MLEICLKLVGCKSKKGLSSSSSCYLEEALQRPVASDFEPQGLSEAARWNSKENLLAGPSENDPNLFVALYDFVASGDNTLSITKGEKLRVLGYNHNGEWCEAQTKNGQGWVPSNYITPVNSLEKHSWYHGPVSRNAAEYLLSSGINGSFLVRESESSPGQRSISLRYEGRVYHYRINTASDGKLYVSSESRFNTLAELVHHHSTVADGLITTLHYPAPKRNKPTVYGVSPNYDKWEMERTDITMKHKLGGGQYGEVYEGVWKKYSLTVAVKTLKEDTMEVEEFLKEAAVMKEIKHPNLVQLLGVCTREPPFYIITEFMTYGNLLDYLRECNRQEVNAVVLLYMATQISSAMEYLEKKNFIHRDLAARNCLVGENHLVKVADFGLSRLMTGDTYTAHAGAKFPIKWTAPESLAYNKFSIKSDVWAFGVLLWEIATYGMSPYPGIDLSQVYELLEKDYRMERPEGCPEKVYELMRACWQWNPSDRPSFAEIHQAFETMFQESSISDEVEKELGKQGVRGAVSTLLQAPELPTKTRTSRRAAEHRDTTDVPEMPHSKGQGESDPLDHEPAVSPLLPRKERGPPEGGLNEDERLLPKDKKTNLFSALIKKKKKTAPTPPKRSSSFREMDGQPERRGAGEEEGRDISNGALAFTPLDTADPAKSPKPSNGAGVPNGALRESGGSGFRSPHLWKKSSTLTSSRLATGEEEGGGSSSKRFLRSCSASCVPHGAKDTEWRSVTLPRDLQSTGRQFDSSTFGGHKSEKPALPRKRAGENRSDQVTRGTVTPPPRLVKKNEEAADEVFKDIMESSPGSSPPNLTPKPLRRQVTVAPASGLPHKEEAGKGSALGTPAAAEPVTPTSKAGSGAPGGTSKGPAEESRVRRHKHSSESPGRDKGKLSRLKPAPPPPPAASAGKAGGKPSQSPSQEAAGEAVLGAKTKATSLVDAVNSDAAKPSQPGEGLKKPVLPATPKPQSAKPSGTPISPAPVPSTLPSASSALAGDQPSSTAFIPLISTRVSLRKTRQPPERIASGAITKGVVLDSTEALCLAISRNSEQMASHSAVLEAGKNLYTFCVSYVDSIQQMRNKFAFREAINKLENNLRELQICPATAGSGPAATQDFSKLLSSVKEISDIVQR
Target sequence (Q13671 whole entry, looked up): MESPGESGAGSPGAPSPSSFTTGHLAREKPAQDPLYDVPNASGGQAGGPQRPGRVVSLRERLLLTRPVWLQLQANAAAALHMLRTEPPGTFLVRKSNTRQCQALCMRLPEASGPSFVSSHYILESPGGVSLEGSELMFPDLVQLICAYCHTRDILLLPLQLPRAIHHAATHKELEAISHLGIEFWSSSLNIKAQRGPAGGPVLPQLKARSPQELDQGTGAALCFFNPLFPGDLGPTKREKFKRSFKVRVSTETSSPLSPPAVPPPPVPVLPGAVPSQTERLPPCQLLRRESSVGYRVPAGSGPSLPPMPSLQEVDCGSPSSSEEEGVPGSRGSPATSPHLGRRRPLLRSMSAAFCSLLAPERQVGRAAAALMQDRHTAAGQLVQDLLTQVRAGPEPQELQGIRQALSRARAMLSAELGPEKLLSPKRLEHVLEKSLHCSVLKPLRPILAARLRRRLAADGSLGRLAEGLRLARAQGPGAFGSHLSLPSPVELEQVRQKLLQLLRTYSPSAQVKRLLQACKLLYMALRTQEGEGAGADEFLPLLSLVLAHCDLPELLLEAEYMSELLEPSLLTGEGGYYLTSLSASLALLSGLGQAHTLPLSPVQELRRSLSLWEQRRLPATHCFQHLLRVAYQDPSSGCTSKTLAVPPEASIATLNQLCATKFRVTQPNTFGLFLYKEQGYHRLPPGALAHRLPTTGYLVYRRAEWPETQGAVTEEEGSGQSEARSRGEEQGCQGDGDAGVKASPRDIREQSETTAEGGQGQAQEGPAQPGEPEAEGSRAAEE
PAFAH1B3 FP inh: PAFAH1B3 enzyme inhibitors, primary screen, biochemical, fluorescence polarization, human; Platelet-activating factor acetylhydrolase IB subunit alpha1 (Homo sapiens), Q15102; recombinant PAFAH1B3, FP-rhodamine probe; inhibition, % at 3.39 µM; 340,000 tested, 0.28% active; AID 492972, 2010;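 active = inhibition above the screen-wide average of all tested compounds plus 3 SD, cut at about 25% in these data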;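 note: 0% = enzyme with DMSO only and 100% = wells lacking PAFAH1B3 protein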
E coli Lon inh: inhibitors of E. coli Lon protease, primary screen, biochemical, fluorescence polarization. AID 602123, 2011. inhibition, % at 7.94 µM. purified E. coli Lon protease. 360,000 tested, 0.42% active; in the data active = inhibition above about 13%, passing the limit was not always enough;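 note: 0% = enzyme with probe and DMSO and 100% = no enzyme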
Rin1 Abl conf: Rin1-Abl binding inhibitor retest, confirmation, biochemical, TR-FRET. shares compounds with Rin1-Abl PPI inh. purified proteins. inhibition, % at 7.35 µM. 1,300 tested, 49% active. AID 602124, 2011
GFP quench: GFP fluorescence inhibitors and quenchers, artefact control for Rin1-Abl interaction inhibitor project, biochemical; shares compounds with Rin1-Abl PPI inh; inhibitors/quenchers counterscreen; inhibition, % at 6.75 µM; 1,300 tested, 8.5% active;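 note: ABL1-eGFP fusion protein alone without its partner RIN1-SBP; 0% = protein with vehicle and 100% = wells lacking protein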
GFP quench DR: GFP fluorescence inhibitors and quenchers, dose response, artefact control for Rin1-Abl interaction inhibitor project, biochemical | IC50, µM | GFP fluorescence interference/quenching counterscreen | shares compounds with Rin1-Abl PPI inh | AID 602182, 2012 | 230 tested, under 10 active; call rule not given here;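 note: ABL1-eGFP fusion protein alone without its RIN1 binding partner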
Numbers without * were called inactive. Most compounds without a hit are left out; they make up all but 3.1% or so of the library. Cut-off read from the data, not from the text of the source, unless noted: active = inhibition above about 6.5%; inactive = the rest.

Results for COc1cccc(C(=O)COC(=O)COc2c(C)cc(C)cc2C)c1 ?
pPAFAH FP inh: 2.0; PAFAH2 inh: 9.0; PAFAH1B2 inh: 1.1; Rin1-Abl PPI inh: 0.9; PAFAH1B3 FP inh: 4.2; E coli Lon inh: -11.0

What do the screens show for `COc1ccc(OC)c(C(c2c(O)nc(SC)[nH]c2=O)c2c(O)nc(SC)[nH]c2=O)c1`?
pPAFAH FP inh: 8.2; PAFAH2 inh: 7.5; PAFAH1B2 inh: 5.5; Rin1-Abl PPI inh: 4.5; PAFAH1B3 FP inh: 9.5; E coli Lon inh: -1.0

How did CN(C)S(=O)(=O)c1ccc(Cl)c(NC(=O)CN2CCc3ccccc3C2)c1 do in these assays?
pPAFAH FP inh: -1.7; PAFAH2 inh: 2.1; PAFAH1B2 inh: 10.2; Rin1-Abl PPI inh: 3.4; PAFAH1B3 FP inh: -1.1; E coli Lon inh: 0.1

What do the screens show for `CC1OC(Oc2c(-c3cc(O)c(O)c(O)c3)oc3cc(O)cc(O)c3c2=O)C(O)C(O)C1O` (configuration not stated)?
PAFAH2 inh: -38.9; PAFAH1B2 inh: 3.2; Rin1-Abl PPI inh: 42.3*; PAFAH1B3 FP inh: 23.3; E coli Lon inh: -2.6; Rin1 Abl conf: 45.0*; GFP quench: 14.9*

Results for Cc1cc(C)nc(N(C#N)Cc2ccccc2)n1 ?
pPAFAH FP inh: -1.6; PAFAH2 inh: 6.6; PAFAH1B2 inh: 0.3; Rin1-Abl PPI inh: 7.2*; PAFAH1B3 FP inh: 5.1; E coli Lon inh: -4.5; Rin1 Abl conf: -1.7; GFP quench: 0.8

Results for CCOc1ccc(S(=O)(=O)N2CCOCC2)cc1NC(=O)CSCC(=O)Nc1ccc(OC)cc1 ?
PAFAH2 inh: 3.9; PAFAH1B2 inh: -1.5; Rin1-Abl PPI inh: 1.7; PAFAH1B3 FP inh: 5.6; E coli Lon inh: -11.5

Results for CCC(=O)NC(c1cccs1)c1cc([N+](=O)[O-])c2cccnc2c1O (configuration not stated) ?
pPAFAH FP inh: 22.7; PAFAH2 inh: 9.5; PAFAH1B2 inh: 2.0; Rin1-Abl PPI inh: 10.4*; PAFAH1B3 FP inh: -0.4; E coli Lon inh: -5.2; Rin1 Abl conf: 6.3*; GFP quench: 9.3*

How did CC(C)Oc1ccc(S(=O)(=O)N2CCOCC2)cc1NC(=O)C1CCCCC1 do in these assays?
pPAFAH FP inh: 0.2; PAFAH2 inh: 0.7; PAFAH1B2 inh: 6.5; Rin1-Abl PPI inh: 0.6; PAFAH1B3 FP inh: 7.7; E coli Lon inh: 0.3

How did COc1cccc(CNC(=O)c2ccc(S(=O)(=O)N3CCOCC3)cc2)c1 do in these assays?
PAFAH2 inh: 2.9; PAFAH1B2 inh: 3.5; Rin1-Abl PPI inh: -2.5; PAFAH1B3 FP inh: 2.0; E coli Lon inh: 5.0

What do the screens show for `CCCCSc1nnc(-c2ccc(NC(=O)CCc3ccccc3)cc2)n1C`?
pPAFAH FP inh: 5.5; PAFAH2 inh: -0.8; PAFAH1B2 inh: 1.6; Rin1-Abl PPI inh: 6.2*; PAFAH1B3 FP inh: 9.6; E coli Lon inh: 4.7; Rin1 Abl conf: 9.0*; GFP quench: 0.9

Results for Cc1noc(C)c1NC(=O)NC(c1ccccc1)c1ccccc1 ?
pPAFAH FP inh: -1.7; PAFAH2 inh: 0.9; PAFAH1B2 inh: 5.1; Rin1-Abl PPI inh: 6.3*; PAFAH1B3 FP inh: 15.2; E coli Lon inh: 3.4; Rin1 Abl conf: 0.5; GFP quench: 0.1

What do the screens show for `CC(C)n1cc(CN2CCC(C(=O)Nc3cccc(-c4cccc(Cl)c4)c3)CC2)cn1`?
pPAFAH FP inh: 10.5; PAFAH2 inh: 3.6; PAFAH1B2 inh: -1.4; Rin1-Abl PPI inh: 11.5*; PAFAH1B3 FP inh: 8.7; E coli Lon inh: 6.0; Rin1 Abl conf: 25.5*; GFP quench: -0.9; GFP quench DR: >67.6

How did CN(CC(=O)Nc1ccc(Cl)c(Cl)c1)C(=O)/C=C/c1ccc(F)cc1 do in these assays?
pPAFAH FP inh: -1.6; PAFAH2 inh: -5.0; PAFAH1B2 inh: -3.1; Rin1-Abl PPI inh: 9.5*; PAFAH1B3 FP inh: 7.1; E coli Lon inh: 0.6; Rin1 Abl conf: -0.6; GFP quench: -2.8

What do the screens show for `Cc1ccc(Nc2nc(N)nc(CSc3nnc(-c4ccncc4)o3)n2)cc1`?
pPAFAH FP inh: -1.1; PAFAH2 inh: -20.2; PAFAH1B2 inh: -0.9; Rin1-Abl PPI inh: 9.6*; PAFAH1B3 FP inh: 4.4; E coli Lon inh: -2.7; Rin1 Abl conf: 10.1*; GFP quench: 0.3

Results for COc1ccccc1-c1ccc(/C=C2/C=C(C)OC2=O)o1 ?
pPAFAH FP inh: 9.9; PAFAH2 inh: -5.9; PAFAH1B2 inh: -3.6; Rin1-Abl PPI inh: 0.9; PAFAH1B3 FP inh: 5.8; E coli Lon inh: -30.7

How did COc1ccc(CC(=O)NNC(=S)NC(=O)c2cccnc2)cc1 do in these assays?
pPAFAH FP inh: 2.6; PAFAH2 inh: 1.6; PAFAH1B2 inh: 5.2; Rin1-Abl PPI inh: 6.8*; PAFAH1B3 FP inh: 8.5; E coli Lon inh: 5.2; Rin1 Abl conf: 0.4; GFP quench: 1.6

Results for CC1(C2CC2)NC(=O)N(CC(=O)N2CCN(c3cccc(C(F)(F)F)c3)CC2)C1=O (configuration not stated) ?
pPAFAH FP inh: 5.3; PAFAH2 inh: 4.3; PAFAH1B2 inh: -0.8; Rin1-Abl PPI inh: 8.6*; PAFAH1B3 FP inh: 0.0; E coli Lon inh: 1.8; Rin1 Abl conf: -2.1; GFP quench: 1.2

Results for CC(C)C(=O)N1C2CCC1CC(O)(c1ccc(F)cc1)C2 (configuration not stated) ?
pPAFAH FP inh: -1.3; PAFAH2 inh: -3.5; PAFAH1B2 inh: 2.9; Rin1-Abl PPI inh: 7.0*; PAFAH1B3 FP inh: 11.6; E coli Lon inh: -0.3; Rin1 Abl conf: 0.9; GFP quench: 0.9

What do the screens show for `CC(OC(=O)CCN=C1NS(=O)(=O)c2ccccc21)C(=O)Nc1ccccc1F` (configuration not stated)?
pPAFAH FP inh: 12.8; PAFAH2 inh: -12.7; PAFAH1B2 inh: -0.9; Rin1-Abl PPI inh: 2.5; PAFAH1B3 FP inh: 1.3; E coli Lon inh: 5.2

How did COc1ccccc1NC(=O)COC(=O)c1ccc2c(c1)OCCO2 do in these assays?
pPAFAH FP inh: 3.1; PAFAH2 inh: 6.0; PAFAH1B2 inh: 2.2; Rin1-Abl PPI inh: -2.8; PAFAH1B3 FP inh: -2.2; E coli Lon inh: -1.5

How did CC(=O)Nc1ccc(Nc2nc(C)nc3c2oc2ccccc23)cc1 do in these assays?
pPAFAH FP inh: 6.5; PAFAH2 inh: -2.9; PAFAH1B2 inh: 8.0; Rin1-Abl PPI inh: 0.4; PAFAH1B3 FP inh: 0.2; E coli Lon inh: -1.8

How did CCN(C(=O)COC(=O)c1cc(Cl)ccc1OC)c1c(N)n(Cc2ccccc2)c(=O)[nH]c1=O do in these assays?
pPAFAH FP inh: -2.2; PAFAH2 inh: 2.7; PAFAH1B2 inh: 4.4; Rin1-Abl PPI inh: 8.7*; PAFAH1B3 FP inh: 2.1; E coli Lon inh: -6.5; Rin1 Abl conf: -3.1; GFP quench: 1.9
